Among the data in PubChem BioAssay (NCI) are growth values, retold here.

The structures appear in SMILES notation. Compounds without any hit were thinned out: in the full panel of roughly 83,000, 20% have a hit.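 48-hour exposure, single concentration, 96-well plates; percent growth endpoint where 0 means no net growth. Active: below 10.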 The source made the active and inactive calls.

The test system of the assay is HL-60(TB) leukemia. Description: NCI-60 one-dose screen, 48 h (100 = growth as untreated, 0 = no growth, -100 = all killed). As to conditions: 10 µM unless noted.
Turning to `CC1(C)CC[C@]23CC[C@]4(C)[C@H](CC[C@@H]5[C@@]6(C)C/C(=C/O)C(=O)C(C)(C)[C@@H]6CC[C@]54C)[C@H]2[C@H]1OC3`, the growth is 102% (inactive).

For the molecule `O=C(CN1CCOCC1)Nc1ccc2ncnc(Nc3ccc(OCc4cccc(F)c4)c(Cl)c3)c2c1`, the growth is 75.2% (inactive).

For the molecule `CCN1C(=O)N(CC)C2C1NN=c1s/c(=C\c3ccc(F)cc3)c(=O)n12` (stereo not given), the growth was -47% (active).

With `O=C1c2cccnc2C(=O)c2c1c(C(=O)OCCN1CCOCC1)c1ccccn21`, the growth is -36.4% (active).

Consider `CCN(CC)CC(O)c1cc(-c2ccc(Cl)cc2)nc2cc(Cl)ccc12` (stereo not given), for which the growth is 17.9% (inactive).

Regarding `Cc1c(C(C)(C)O)cn2ncnc(Oc3ccc(NC(=O)Nc4ccc(Cl)c(C(F)(F)F)c4)cc3)c12`, the growth is 26.6% (inactive).

With `O=C(Oc1ccccc1)C(Br)C(Br)c1ccccc1` (stereo not given), the growth was 2.65% (active).

For the molecule `CN(C)c1ccc(/C=C\c2ccnc3ccccc23)cc1`, the growth is 26.1% (inactive).

Take `COC(=O)c1c(C)c2n(c1C)C(=O)C(c1ccccc1)=C2`: the growth is 67% (inactive).

Consider `Clc1cccc(Cc2cn3cc(-c4ccccc4)nc3s2)c1`, for which the growth is 66.1% (inactive).

On to `COc1ccc(-c2nn(-c3cccc(Cl)c3)cc2/C=C2\C(=N)N(c3ccccc3)N=C2N)cc1`, for which the growth is 9.27% (active).

For the molecule `CC(C)(C)[Si](C)(C)OC1[C@@H](CNC(N)=O)O[C@@H](n2cnc3c(NC(=O)Nc4ccccc4)ncnc32)[C@H]1O[Si](C)(C)C(C)(C)C` (stereo not given in full), the growth was 52% (inactive).

Turning to `O=C1Nc2ccccc2C2c3cccn3-c3ccccc3N12` (stereo not given), the growth was 86.1% (inactive).

For `Cc1cc(C(O)(c2ccc(Nc3ccccc3)cc2)c2ccc(Nc3ccc(S(=O)(=O)O)cc3)cc2)ccc1N` (stereo not given), the growth was -7.9% (active).

On to `O=C(N/N=C/c1ccc(O)c(O)c1)c1sc2ccccc2c1Cl`, for which the growth was 4.17% (active).

For the molecule `Cc1cc(N2CCOCC2)nc(N[C@@H]2CCC[C@H](Nc3ccnc4cc(Cl)ccc34)C2)n1`, the growth is -69.5% (active).

Turning to `CS(=O)CC1=NC(=N)N=C1CS(C)=O` (stereo not given), the growth is 91.2% (inactive).

For the molecule `CCN1CCN(C(=O)[C@@]2(C)CC[C@]3(C)CC[C@]4(C)C(=CC(=O)[C@@H]5[C@@]6(C)CC[C@H](OC7C[C@@H](O)[C@@H](O)C(C)O7)C(C)(C)[C@@H]6CC[C@]54C)[C@@H]3C2)CC1` (stereo not given in full), the growth is -57.2% (active).

`O=Nc1ccc(NC(=O)Nc2ccc([N+](=O)[O-])cc2)cc1`: the growth was 89.8% (inactive).

Regarding `CC(C)(C)CC(C)(C)Nc1c(-c2ccncc2)nc2cnccn12`, the growth is 102% (inactive).

`CC(C(=O)n1cc(-c2ccccc2)c(-c2ccccc2)c1)c1ccccc1` (stereo not given): the growth is 106% (inactive).

In the case of `Cc1ccc(C(=O)O)c(N)c1C`, the growth is 95.1% (inactive).

As for `O=S(=O)(Cc1ccccc1)c1ccccc1`, the growth is 96.5% (inactive).

For the molecule `Cc1cc(C)nc(SC2=C(Nc3cccc(Cl)c3C)C(=O)N(Cc3ccccc3)C2=O)n1`, the growth was 10.4% [30 µM] (inactive).

In the case of `O=C(CCCSc1nc(-c2ccccc2)cc(-c2ccc(Cl)cc2)n1)NO`, the growth was -15.8% (active).

In the case of `COc1cc(OC)c2c(=O)c3c(CC=C(C)C)cc(OC)c(O)c3oc2c1`, the growth is 96.7% (inactive).

As for `COC(=O)c1nc(=S)[nH]c(C(=O)OC)c1C(=O)c1ccccn1`, the growth is 97.9% (inactive).

For the molecule `COc1ccc(CNc2ccc3nc(CCC4CCCCC4)[nH]c3c2)cc1`, the growth was 54.8% (inactive).

For `CC/C(C)=C(\C)C(=O)O`, the growth was 100% (inactive).

Consider `COc1ccc(C(=O)C2CC2c2ccc(Cl)cc2)cc1` (stereo not given), for which the growth was 14.1% (inactive).

On to `OCC(CO)(CCl)CCl`, for which the growth is 96.3% (inactive).

Regarding `CN(C)c1ccc2c(c1)OC(N)=C(C#N)C2c1ccc2c(c1)CCCN2C` (stereo not given), the growth is 5.46% (active).

For `C#CCNC(=O)[C@H](Cc1ccccc1)NC(=O)[C@]12CC[C@@H](C(=C)C)[C@@H]1[C@H]1CC[C@@H]3[C@@]4(C)CCC(=O)C(C)(C)[C@@H]4CC[C@@]3(C)[C@]1(C)CC2`, the growth is 33% (inactive).

In the case of `CC(=O)Oc1ccc(C(OC(C)=O)OC(C)=O)cc1`, the growth is 90.3% (inactive).

As to `N#Cc1nc(-c2ccc(Cl)cc2)oc1S(=O)(=O)N1CCN(c2ccc(F)cc2)CC1`, the growth was 66.3% (inactive).

For the molecule `CCCCC(=O)OCC1OC(n2cnc3c(=S)nc[nH]c32)C(OC(=O)CCCC)C1OC(=O)CCCC` (stereo not given), the growth is 12.5% (inactive).

As for `CCN1C(=O)N(c2ccccc2)C2NC(=S)N(/N=C/C=C/c3ccccc3OC)C21` (stereo not given), the growth is -44.9% (active).

`C[C@@H]1C[C@H](N)C[C@H](c2ccncc2NC(=O)c2ccc(F)c(-c3c(F)cccc3F)n2)C1`: the growth is -0.14% (active).

As for `c1ccc(Cc2ccccc2)cc1`, the growth is 112% (inactive).

In the case of `COc1ccc(C2=Nn3c(nnc3-n3nc(C)cc3C)SC2)cc1`, the growth was -29% (active).
